The results in this text go back to PubChem BioAssay (NCATS).

Inconclusive results are not listed. Calls of active or inactive are those of the source. Calls come from the whole dose curve; as a rule, active = well fitted inhibition curve with a large enough effect; inconclusive = small, poorly fitted or top-dose-only effect; inactive = flat fitted curve, though single readings scatter.
% is set by controls: 0 for no effect and ±100 for the full control effect; potency is the fitted concentration of half-maximal effect.

The nature of this assay: P-glycoprotein substrates identified in KB-8-5-11 adenocarcinoma cell line, qHTS therapeutic library screen (AID 1346987). Note: nearly all actives have a fitted effect of over 65% in size. The conditions noted are these: KB-8-5-11 (P-gp overexpressing) viability, CellTiter-Glo, 72 h; series mostly up to 44.5 µM; activity change, negative = cytotoxicity: at the top concentration. Summed up: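 Luminescence from CellTiter-Glo, read 5 min after addition, quantified survival of KB-8-5-11 (P-gp-overexpressing) cells exposed to compounds for 72 h. AC50 was derived from concentration-response curves.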
With `CC(=O)c1ccc2c(c1)[C@H](NC(=O)c1ccc(F)c(Cl)c1)[C@H](O)C(C)(C)O2`, the “activity change, negative = cytotoxicity” value is -22.6% (inactive).

On to `Cc1ccc(N2CCN(CCC3NC(=O)c4ccccc43)CC2)cc1C` (stereo not given), for which the “activity change, negative = cytotoxicity” value is -19.6% (inactive).

Regarding `CN(C)CC1CCn2c(c(C3=C(c4cn(C)c5ccccc45)C(=O)NC3=O)c3ccccc32)C1` (stereo not given), the Potency was 16.4 µM (active).

For the molecule `CC(C)(C)c1ccc(-c2nc3c(N4CCN(Cc5ccc6nccnc6c5)CC4)cccc3[nH]2)cc1`, the Potency is 13 µM (active).

In the case of `C[N+](C)(CCCCCC[N+](C)(C)C1c2ccccc2-c2ccccc21)C1c2ccccc2-c2ccccc21`, the “activity change, negative = cytotoxicity” value was 9.26% (inactive).

For the molecule `COc1ccc(CNCc2cccc3ccccc23)cc1`, the “activity change, negative = cytotoxicity” value was -15.9% (inactive).

In the case of `CC#CCC(C)[C@H](O)/C=C/[C@@H]1[C@H]2c3cccc(CCCC(=O)O)c3O[C@H]2C[C@H]1O` (stereo not given in full), the “activity change, negative = cytotoxicity” value was 6.96% (inactive).

For the molecule `CC1=CC2/C=C(\C)CCC(O)C(=O)C(O)CC(=O)C23C(=O)NC(CC(C)C)C3C1C` (stereo not given), the “activity change, negative = cytotoxicity” value was -13.5% [at 17.3 µM] (inactive).

Regarding `Nc1nc(NC2CC2)cc(-c2cccc(Cl)c2Cl)n1`, the Potency was 6.51 µM (active).

On to `Cc1cc2sc(NC(=O)Cc3ccccc3)nc2cc1Cl`, for which the “activity change, negative = cytotoxicity” value is -1% (inactive).

For the molecule `CC(C)c1cccc(C(C)C)c1NC(=O)Nc1ccc(Sc2ccc([N+](=O)[O-])cc2)cc1`, the Potency is 5.8 µM (active).

`Cc1ccc(O)cc1Nc1ccnc(Nc2cccc(C(N)=O)c2)n1`: the Potency was 23.1 µM (active).

For `COc1cc(N2CCOCC2)ccc1NC(=O)c1csc(-c2cccnc2)n1`, the Potency was 11.6 µM (active).

In the case of `COc1ccnc(CS(=O)c2nc3cc(OC(F)F)ccc3[nH]2)c1OC` (stereo not given), the “activity change, negative = cytotoxicity” value is -22.9% (inactive).

For `CCCOc1ccc2nc(NC(=O)OC)sc2c1`, the Potency was 5.8 µM (active).

On to `COC(=O)C1=CO[C@@H](O[C@@H]2O[C@H](CO)[C@@H](O)[C@H](O)[C@H]2O)[C@H]2[C@@H]1C=C[C@]21C=C([C@H](C)OC(=O)/C=C/c2ccc(O)cc2)C(=O)O1`, for which the Potency was 4.32 µM (active).

Regarding `CC(=O)O[C@@H]1C2=C(O)C(=O)[C@](C)(OC(C)=O)C(=O)C2=CO[C@@]12O[C@@H](C)CC[C@H]2OC(C)=O`, the “outcome” value was “inactive [at 17.3 µM]”.

Regarding `O=C(NCc1ccc(OC(F)(F)F)cc1)C1c2c(F)cccc2C(=O)N1CCc1ccccn1` (stereo not given), the “activity change, negative = cytotoxicity” value was -17.6% (inactive).

Regarding `CCCCCCCCCCCCCCCCCC(=O)[O][Al]`, the “activity change, negative = cytotoxicity” value is -2.19% (inactive).

In the case of `CC(C)(C)c1ccc(C(=O)Nc2cc(Cl)c(Br)cc2C(=O)O)cc1`, the Potency was 10.3 µM (active).

For `COc1ccc(CNCC(O)COc2ccc3[nH]c(=O)ccc3c2)cc1OC` (stereo not given), the “activity change, negative = cytotoxicity” value is 3.46% (inactive).

As for `C=C1C(=O)O[C@@H]2[C@H]1CC[C@H](C)[C@]1(CCC(=O)O1)C2(C)O` (stereo not given in full), the “activity change, negative = cytotoxicity” value was -8.78% (inactive).

For `O=C1c2ccc(Nc3ccc(F)cc3F)cc2CCc2ccc(OCC(O)CO)cc21` (stereo not given), the Potency is 14.6 µM (active).

With `OCC(O)COc1ccc(Cl)cc1` (stereo not given), the “activity change, negative = cytotoxicity” value was 10.7% (inactive).

Take `Cn1c(SCC(=O)N2CCC[C@H]2C(=O)Nc2ccccc2-c2ccccc2)nc2ccccc21`: the “activity change, negative = cytotoxicity” value was -13.6% (inactive).

As for `Cc1nnc(C[C@@H]2C=C(c3ccc(Cl)cc3)c3ccccc3-n3c(C)nnc32)o1`, the Potency is 2.59 µM (active).

For `CC(=O)OC1CCC2(C)C(CCC3(C)C2CC=C2C4C(C)C(C)CCC4(C)CCC23C)C1(C)C(=O)O` (stereo not given), the “activity change, negative = cytotoxicity” value is -10.4% [at 17.3 µM] (inactive).

Regarding `COc1ccc(NC(=O)c2ccc(-c3ccc(-c4nnc(C)o4)cc3C)cc2)cc1N1CCN(C)CC1`, the “activity change, negative = cytotoxicity” value was -13.9% (inactive).

`CC(=O)N[C@@H](C=O)[C@H](O)[C@H](O)[C@@H](O)CO`: the “activity change, negative = cytotoxicity” value is -14.5% (inactive).

As for `NC(=O)c1ccccc1Nc1ccnc(Nc2cccc(O)c2)n1`, the Potency was 8.2 µM (active).

For `C=CC(C)(O)CC/C=C(/C)COC(=O)C(C)C1CCC(C)(C=C)O1` (stereo not given), the “activity change, negative = cytotoxicity” value was -19% (inactive).

For the molecule `Cc1cc2ncc(C(=O)NCC(C)(C)NCC(=O)N3CCC[C@H]3C#N)cn2n1`, the “activity change, negative = cytotoxicity” value was 8.79% (inactive).

For `S=C(c1ccc(-c2ccc(Cl)c(Cl)c2)o1)N1CCCCC1`, the “activity change, negative = cytotoxicity” value is -10.6% (inactive).

As for `COc1ccccc1N1CCN(CC(C(=O)NC(C)(C)C)c2ccccc2)CC1` (stereo not given), the “activity change, negative = cytotoxicity” value is -2.02% (inactive).

For `COc1ccc2[nH]c(=O)c3c(c2c1)OC(C)(C)C=C3`, the “activity change, negative = cytotoxicity” value is 4.66% (inactive).

For `COc1cc2nc(N3CCN(C(=O)COc4c(OC)cccc4C(C)C)CC3)nc(N)c2cc1OC`, the “activity change, negative = cytotoxicity” value is -22.5% (inactive).

With `O=C(COc1ccc(C(=O)c2ccccc2)cc1)NC1CCN(Cc2ccccc2)CC1`, the “activity change, negative = cytotoxicity” value is -21.6% (inactive).

As for `O=c1cc(NCCCN[C@@H]2CCOc3c(Br)cc(Br)cc32)[nH]c2ccsc12`, the “activity change, negative = cytotoxicity” value is -12.4% (inactive).

In the case of `COc1c2c(nc3occc13)C(CC=C(C)C)(OC)C(O)CC2` (stereo not given), the “activity change, negative = cytotoxicity” value was -23% (inactive).

As for `Cc1c(C(=O)Nc2ccc(N3CCC(N4CCOCC4)CC3)c(C#N)c2)cnn1-c1ccc(Cl)cc1`, the Potency is 0.82 µM (active).
